From PubChem BioAssay (NCI)
This is part of a sample that, as a whole, favours compounds with a hit. Of some 79,000 tested, about 15% had one in any assay. Rule as the data show it: active = growth inhibition above about 70%; inactive = the rest.

Legend:
[1] = NCI Yeast Anticancer Drug Screen. Data for the rad50 strain (AID 155);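 also: 0% = growth of vehicle-only cultures of the same strain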; conditions: S. cerevisiae rad50 strain growth inhibition; at 50.0 µM; active compounds read high
How it was run: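 A DNA repair-deficient yeast mutant serves as the test organism; compound-induced growth inhibition is calculated against vehicle-treated cells.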

[2] = NCI Yeast Anticancer Drug Screen. Data for the mec2-1 strain (AID 157); conditions: S. cerevisiae mec2-1 strain, at 50.0 µM, active compounds read high
How it was run: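 Strain: mec2-1 (DNA repair/cell cycle alteration). Compound exposure, then growth measured; inhibition expressed relative to vehicle.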

[3] = NCI Yeast Anticancer Drug Screen. Data for the sgs1 mgt1 strain (AID 161);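 also: 0% = growth of cultures given vehicle only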; conditions: S. cerevisiae sgs1 mgt1 strain, at 50.0 µM, active compounds read high
How it was run: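 Mutant yeast exposed to compound; growth scored against vehicle-only wells.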

[4] = NCI Yeast Anticancer Drug Screen. Data for the cln2 rad14 strain (AID 165);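 also: 0% = growth equal to vehicle treated cultures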; conditions: S. cerevisiae cln2 rad14 strain, at 50.0 µM, active compounds read high
How it was run: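 Compounds are applied to the cln2 rad14 yeast strain, and growth is then compared with that of vehicle-treated cultures to give inhibition.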

[5] = NCI Yeast Anticancer Drug Screen. Data for the bub3 strain (AID 167); conditions: S. cerevisiae bub3 mutant strain, at 50.0 µM, active compounds read high
How it was run: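 Inhibition values come from growth of compound-treated mutant yeast normalised to vehicle-treated controls.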

[6] = NCI Yeast Anticancer Drug Screen. Data for the mlh1 rad18 strain (AID 175); conditions: S. cerevisiae mlh1 rad18 strain growth inhibition; at 50.0 µM; active compounds read high
How it was run: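 Read-out is yeast growth inhibition, calculated against vehicle-only controls. The compound was applied to a strain engineered with DNA damage repair alterations.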

Measured: growth inhibition

CN(C)CCSC(c1ccccc1)c1ccc(Br)cc1 (stereo not given)
inactive: [1] 32.5% | [2] 20.1% | [3] 52.4% | [4] 58.6% | [5] 34.4% | [6] 62.2%

O=C(O)C(=O)O.[Ru].c1cnc2c(c1)ccc1cccnc12.c1cnc2c(c1)ccc1cccnc12
inactive: [1] 25.1% | [2] -10.9% | [3] 2.95% | [4] 5.45% | [5] -2.2% | [6] 5.25%

NCCN.NCCN.O=C([O-])CCl.O=C([O-])CCl.[Co+3].[O-][Cl+3]([O-])([O-])[O-]
inactive: [1] -23.8% | [2] 3.45% | [3] -43.2% | [4] 8.4% | [5] -18.5% | [6] -9%

O=CNc1ccc(Cl)cc1C(=O)c1ccccc1
inactive: [1] 9.8% | [2] -0.35% | [3] 15.2% | [4] 28.8% | [5] 21.6% | [6] 4.4%

CCOP(=O)(OCC)/C(=C/c1cccs1)CC(C)=O
inactive: [1] 7.8% | [2] -57.6% | [3] -27.9% | [4] 14.6% | [5] -25.9% | [6] -76%

CN(C)C(=O)Sc1ccc(S(=O)(=O)F)c(Cl)c1Cl
inactive: [1] 26.4% | [2] 13.3% | [3] 31.1% | [4] 21.9% | [5] 3.25% | [6] 24.6%

C(/COc1cccnc1)=N\NC1=NCCN1
inactive: [1] -12.2% | [2] -29.6% | [3] -44.8% | [4] 3.7% | [5] -21.9% | [6] -35.9%

COc1ccc2c(c1O)-c1cc(O)cc3c1C(C2)NCC3 (stereo not given)
inactive: [1] 13.7% | [2] 21.8% | [3] -12.5% | [4] 7.25% | [5] 8.65% | [6] 30.9%

O=[N+]([O-])O.[Tl]
inactive: [1] -5.5% | [2] -23.2% | [3] -16.8% | [4] 6.8% | [5] -19.4% | [6] -18.4%

O=C(O)C(O)C(O)C(O)C(O)C(O)C(O)CO (stereo not given)
inactive: [1] -18.1% | [2] -6.95% | [3] -33.4% | [4] -73.5% | [5] 3% | [6] 2.95%

CC(=O)C1(c2ccccc2)CCNCC1
inactive: [1] -1% | [2] -13.1% | [3] 10.6% | [4] 11.9% | [5] -3.9% | [6] -3.35%

Cc1nccc2c1[nH]c1ccc(Br)cc12
inactive: [1] 13.7% | [2] 11.6% | [3] -7.55% | [4] -2% | [5] 9.55% | [6] 1.25%

COC(=O)C1C2CC3c4c(c5ccc(OC)cc5n4[N+](=O)[O-])CCN3CC2CC(OC(=O)c2cc(OC)c(OC)c(OC)c2)C1OC (stereo not given)
inactive: [1] -14% | [2] -50.5% | [3] -34.4% | [4] -17.9% | [5] -22.2% | [6] -3.9%

CC1C2CCC3C(O)C2(CC(O)C2(O)C1CC(O)C2(C)C)CC3(C)O (stereo not given)
inactive: [1] 11.6% | [2] -24.8% | [3] 6.85% | [4] 13.3% | [5] -5.15% | [6] -4.35%

Cc1cc(Cl)ccc1OC(C)C(=O)O (stereo not given)
inactive: [1] -2.05% | [2] -15.2% | [3] 0% | [4] 15.3% | [5] -12.7% | [6] -7.55%

CCOP(=S)(OCC)OCC1OC(OC)C2OC(C)(C)OC12 (stereo not given)
inactive: [1] -26.2% | [2] 1.9% | [3] -2.45% | [4] -35.4% | [5] 11.8% | [6] 4.4%

C[N+](C)(C)NP(=O)(N[N+](C)(C)C)Oc1ccccc1
inactive: [1] 28.4% | [2] 15.2% | [3] -10.7% | [4] 20.8% | [5] 1.05% | [6] 28.1%

CCCCCCCCCCCCCC[As](=O)(O)O
inactive: [1] 6.4% | [2] 17.9% | [3] 21.3% | [4] 1.65% | [5] 4.5% | [6] 44.5%

CC(Cl)CC(=O)OCC1CCCN2CCCCC12 (stereo not given)
inactive: [1] 55.1% | [2] 33.3% | [3] 23.6% | [4] 41.8% | [5] 45.4% | [6] 39.5%

COc1ccc(C(c2c(O)c3ccccc3oc2=O)c2c(O)c3ccccc3oc2=O)cc1
inactive: [1] -15.3% | [2] -0.35% | [3] -14.4% | [4] -18.2% | [5] 1% | [6] -0.7%
